# Measured values reported in the supplement of paper PMC3545927.
# This is one part of the list. The hit rate among all sequences tested is not known here.
# B1: HC2420 (peptide)
# chain: CAEVPCHRPCAGNASASA
# B2: HC1577 (peptide)
# chain: CAIMFAPTLWAGNASASA
# B3: HC764 (peptide)
# chain: CASPVFTDNSAGNASASA
# B4: HC320 (peptide)
# chain: CAAWDMMMNWAGNASASA
# B5: HC1679 (peptide)
# chain: CAPEECSQHLAGNASASA
# B6: HC846 (peptide)
# chain: CAGEIPFYGKAGNASASA
# B7: HC1274 (peptide)
# chain: CAIEANLLWRAGNASASA
# B8: FS-745 (peptide)
# chain: CAAKARGPRSAGNASASA
# B9: FS-1078 (peptide)
# chain: CASASRGPRSAGNASASA
# B10: FS-1058 (peptide)
# chain: CARAERGPRSAGNASASA
# B11: FS-1176 (peptide)
# chain: CAVGKRQPRSAGNASASA
# B12: FS-705 (peptide)
# chain: CAREYRGQRSAGNASASA
# B13: HC835 (peptide)
# chain: CAATPPGSVTAGNASASA
# B14: HC1075 (peptide)
# chain: CAFVGAGLAGAGNASASA
# B15: HC2047 (peptide)
# chain: CAVVCCSFSYAGNASASA
# B16: HC605 (peptide)
# chain: CATKLLLAVFAGNASASA
# B17: HC2566 (peptide)
# chain: CASTPCSAHMAGNASASA
# B18: HC281 (peptide)
# chain: CAAMTPTVATAGNASASA
# B19: FS-763 (peptide)
# chain: CAERHRQTRSAGNASASA
# B20: FS-1574 (peptide)
# chain: CATHSIKKRSAGNASASA
# B21: FS-852 (peptide)
# chain: CAQTSRSNRFAGNASASA
# B22: FS-184 (peptide)
# chain: CAQTSRNTRSAGNASASA
# B23: FS-867 (peptide)
# chain: CASASHKKRSAGNASASA
# B24: HC1997 (peptide)
# chain: CASVCCSMSYAGNASASA
# B25: HC2423 (peptide)
# chain: CAAREVPCHRAGNASASA
# B26: HC363 (peptide)
# chain: CAPGAKQNVQAGNASASA
# B27: HC569 (peptide)
# chain: CASCGGVVLVAGNASASA
# Target: furin, P09958
# Assay: furin cleavage Z-score vs untreated control; higher = more cleavage, active = 3.5 or more, inactive = 1 or less, 8 variable residues between constant flanks
# How it was run: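 Furin cleavage was scored on 8-mer peptides joined to a cDNA oligonucleotide and bound to magnetic beads at the N-terminus. Digestion with purified furin (1:10 enzyme:substrate, 0.01 ml, 50 mM HEPES pH 7.5, CaCl2, NaCl) lasted 7.5, 15 or 30 min. Freed DNA was tagged with adapters by PCR, sequenced and counted; the cleavage Z-score is the lowess-adjusted log count versus furin-free reactions, scaled by median absolute deviation.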
# Chain of furin, P09958 (P09958 whole entry): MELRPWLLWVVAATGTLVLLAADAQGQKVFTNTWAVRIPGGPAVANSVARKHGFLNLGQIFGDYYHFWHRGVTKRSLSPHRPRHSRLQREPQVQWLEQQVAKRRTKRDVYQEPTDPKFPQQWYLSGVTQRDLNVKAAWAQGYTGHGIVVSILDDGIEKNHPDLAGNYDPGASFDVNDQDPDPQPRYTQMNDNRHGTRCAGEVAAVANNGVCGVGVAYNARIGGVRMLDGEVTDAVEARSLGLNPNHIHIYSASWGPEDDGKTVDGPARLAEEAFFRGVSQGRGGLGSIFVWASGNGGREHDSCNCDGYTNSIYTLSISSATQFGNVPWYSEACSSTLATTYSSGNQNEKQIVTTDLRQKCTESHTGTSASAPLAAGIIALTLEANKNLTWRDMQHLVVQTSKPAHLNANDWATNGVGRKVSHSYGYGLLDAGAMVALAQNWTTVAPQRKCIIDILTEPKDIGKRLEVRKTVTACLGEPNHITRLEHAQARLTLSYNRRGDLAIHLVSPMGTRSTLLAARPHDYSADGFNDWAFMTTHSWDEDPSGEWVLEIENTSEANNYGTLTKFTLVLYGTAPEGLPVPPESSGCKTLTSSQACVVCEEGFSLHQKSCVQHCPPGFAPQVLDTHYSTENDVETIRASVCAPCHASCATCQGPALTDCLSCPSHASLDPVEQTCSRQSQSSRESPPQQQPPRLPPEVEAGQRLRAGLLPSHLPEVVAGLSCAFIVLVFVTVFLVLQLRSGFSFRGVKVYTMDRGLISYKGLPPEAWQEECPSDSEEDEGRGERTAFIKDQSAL
Sequence,furin cleavage Z-score (7.5 min),furin cleavage Z-score (15 min),furin cleavage Z-score (30 min)
B1,0.0318 (inactive),0.651 (inactive),0.47 (inactive)
B2,-1.61 (inactive),-2.05 (inactive),0.617 (inactive)
B3,-0.427 (inactive),0.197 (inactive),-1.76 (inactive)
B4,1.05,0.73 (inactive),-0.468 (inactive)
B5,1.99,1.43,0.965 (inactive)
B6,1.57,-1.54 (inactive),-0.341 (inactive)
B7,0.45 (inactive),0.419 (inactive),0.862 (inactive)
B8,11 (active),9.83 (active),7.42 (active)
B9,4.05 (active),4.67 (active),4.87 (active)
B10,3.99 (active),4.52 (active),4.09 (active)
B11,10.8 (active),10.9 (active),8.62 (active)
B12,-0.292 (inactive),2.01,0.594 (inactive)
B13,-1.05 (inactive),-0.0418 (inactive),-0.602 (inactive)
B14,-0.934 (inactive),-0.739 (inactive),-0.847 (inactive)
B15,0.639 (inactive),-0.617 (inactive),-0.397 (inactive)
B16,1.92,3.24,0.635 (inactive)
B17,-0.903 (inactive),0.0563 (inactive),1.83
B18,0.668 (inactive),1.6,-0.149 (inactive)
B19,6.53 (active),6.61 (active),4.64 (active)
B20,8.84 (active),7.91 (active),7.4 (active)
B21,0.217 (inactive),-0.984 (inactive),0.464 (inactive)
B22,9.04 (active),11.5 (active),9.02 (active)
B23,3,2.31,3.6 (active)
B24,-0.28 (inactive),-0.316 (inactive),-0.657 (inactive)
B25,0.147 (inactive),1.34,1.67
B26,-0.22 (inactive),-0.957 (inactive),-0.643 (inactive)
B27,-1.44 (inactive),-0.138 (inactive),-1.42 (inactive)
